Most compounds without a hit are left out; they make up all but 5.6% or so of the library.
Six1-Eya2 blk: blocks human Six1 binding to Eya2 | activity change, % (no concentration beside the values) | Q15475+O00167 | actives 0.56% (n = 360,000) | AID 651725 | AlphaScreen GST-Six1/His-Eya2 binding, biochemical; hits give low values; in the data active = activity change below about -65%; inconclusive = mostly about -30% to -63%
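Six1/Eya2 binding was read as AlphaScreen signal after compounds were pinned into GST-Six1 plus His-tagged Eya2 (5X stock 250/500 nM) in pH 8.0 Tris/NaCl/TCEP buffer, beads added, then incubated 1 h, 37 C, dark.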
VP16 counter: Gal4-VP16 reporter inhibition counter-screen; Drosophila S2 Gal4-VP16 UAS-luciferase, luminescence, 20 h; Potency, µM (highest dose often 53.6 µM), for the others: at the highest dose activity, negative = inhibition, usual class: inhibitors; actives 3.5% (n = 310,000); AID 2546;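 note: Gal4-VP16 expression switched on by copper sulfate through the metallothionein promoter; potency is the fitted concentration of half-maximal effect; nearly all actives have a fitted effect of over 50% in size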
PKM2 act: PKM2 (human) enzyme activation; Potency, µM (highest dose often 57.5 µM), for inactives: at the top dose activation, most hits filed as activators; P14618; purified PKM2, Kinase-Glo ATP luminescence, activation; response scale: 0% is enzyme alone, no compound; actives 0.34% (n = 260,000); note: potency is the fitted concentration of half-maximal effect; nearly all actives have a fitted effect of over 55% in size
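Purified hPK-M2 (>95%) run at intermediate activity with 0.1 mM ADP and 0.5 mM PEP in 50 mM imidazole pH 7.2, KCl, MgCl2; 1 h room temperature. ATP formed read by Kinase-Glo luminescence; normalized to uninhibited and no-enzyme controls.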
CtBP-E1A inh: CtBP/E1A binding inhibition | activity change, % (test concentration not listed) | AlphaScreen GST-E1A/His-CtBP binding, 1536-well; hits give low values | AID 651724 | actives 0.49% (n = 340,000); in the data active = activity change below about -65%; inconclusive = mostly about -30% to -63%
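AlphaScreen with 125 nM GST-E1A and 125 nM His-CtBP (5X stocks) in Tris pH 8.0, 300 mM NaCl, BSA, Tween 20, TCEP. Compounds preincubated 2 h at 37 deg C, then glutathione donor/nickel acceptor beads added for 1 h at 37 deg C in dark.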
RORg inh: inhibitors of mouse ROR gamma transcriptional activity | Drosophila S2 Gal4-RORgamma UAS-luciferase reporter, 20 h | actives 5.4% (n = 310,000) | P51450 | Potency, µM (highest dose often 53.6 µM), for inactives: at the highest dose activity change, negative = inhibition, hits mostly inhibitors | AID 2551; note: potency is the fitted concentration of half-maximal effect; nearly all actives have a fitted effect of over 60% in size
Target sequence (P51450 whole entry, looked up, the tested form may be a part): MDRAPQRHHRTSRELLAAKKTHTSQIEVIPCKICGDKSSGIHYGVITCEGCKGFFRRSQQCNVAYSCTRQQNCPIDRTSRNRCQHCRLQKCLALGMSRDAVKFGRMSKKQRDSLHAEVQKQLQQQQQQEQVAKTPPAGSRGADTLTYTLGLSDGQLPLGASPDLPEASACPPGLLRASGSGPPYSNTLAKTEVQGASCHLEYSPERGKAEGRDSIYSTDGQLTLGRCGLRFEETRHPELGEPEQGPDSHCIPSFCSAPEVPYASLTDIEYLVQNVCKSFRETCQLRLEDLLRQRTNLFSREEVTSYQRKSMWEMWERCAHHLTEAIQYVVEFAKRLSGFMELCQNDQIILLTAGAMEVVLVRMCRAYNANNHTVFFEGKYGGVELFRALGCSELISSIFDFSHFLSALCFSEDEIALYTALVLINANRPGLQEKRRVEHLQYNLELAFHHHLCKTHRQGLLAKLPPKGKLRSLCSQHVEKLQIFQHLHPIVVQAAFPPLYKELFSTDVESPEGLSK
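ROR gamma transcriptional activity was tracked as Gal4-UAS luciferase output in stably transfected Drosophila Schneider cells, with compound added 1 hr before 700 uM copper sulfate induction and a 20 hr ambient-temperature incubation.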
Numbers without * were called inactive; [ ] = another dose, or the depositor's remark. Unless noted, calls come from the whole dose curve; as a rule, active = well fitted curve in the direction sought with a large enough effect; inconclusive = small, poorly fitted or top-dose-only effect, or another doubt; inactive = no such curve, though single readings can be large; an effect the other way counts as inactive or inconclusive. % is set by controls: 0 for no effect and ±100 for the full control effect.

`O=C(NNc1nc(-c2ccccc2)c2cc(Br)ccc2n1)c1ccc(S(=O)(=O)N2CCCCC2)cc1` gave Six1-Eya2 blk -11, VP16 counter -14%, PKM2 act 14%, CtBP-E1A inh 0 and RORg inh -43%.
For O=[N+]([O-])c1ccccc1-c1cc(-c2cc(Cl)ccc2O)n[nH]1 the results were Six1-Eya2 blk -6, VP16 counter inconclusive, PKM2 act -1%, CtBP-E1A inh -11 and RORg inh 16µM*.
Screening C=CCN(CC=C)C(=S)Nc1cc(Cl)ccc1OC returned Six1-Eya2 blk 1, VP16 counter -14%, PKM2 act 3%, CtBP-E1A inh -5 and RORg inh inconclusive.
CC(=O)NC12CC3CC(C1)CC(C(=O)N(C)Cc1cccc(Cl)c1Cl)(C3)C2 was read as Six1-Eya2 blk 3, VP16 counter 7.1µM*, PKM2 act 5%, CtBP-E1A inh 2 and RORg inh inconclusive.
CCOc1ccc(C(C)NC(=S)NC2CCCCC2)cc1 (stereo not drawn) was read as Six1-Eya2 blk -4, VP16 counter 10µM*, PKM2 act -7%, CtBP-E1A inh -1 and RORg inh 3.2µM*.
Screening CCOc1ccccc1C(=O)N/N=C/c1c[nH]c2ccccc12 returned Six1-Eya2 blk -5, VP16 counter inconclusive, PKM2 act 3%, CtBP-E1A inh -8 and RORg inh 16µM*.
Screening NC(c1csc(Nc2cc(NCCCO)ncn2)n1)c1ccccc1Cl (stereo not drawn) returned Six1-Eya2 blk -89* and CtBP-E1A inh -89*.
Screening N#Cc1cccc(NC(=O)CSc2nnc(-c3n[nH]c4ccccc34)o2)c1 returned Six1-Eya2 blk -26, VP16 counter 4%, PKM2 act inconclusive, CtBP-E1A inh -87* and RORg inh 21%.
For CCOc1ccc(NC(=S)NC(=O)/C=C/c2ccc(OC)c(OC)c2)c([N+](=O)[O-])c1 the results were Six1-Eya2 blk -5, VP16 counter 2.5µM*, PKM2 act -1%, CtBP-E1A inh -3 and RORg inh 1.1µM*.
CN(C)NC(=S)NC1CC2CCC1C2 (stereo not drawn) was read as Six1-Eya2 blk 3, VP16 counter 13µM*, PKM2 act 4%, CtBP-E1A inh 3 and RORg inh 5.6µM*.
COc1ccccc1N1CC(C(=O)Nc2ccc(N3CCOCC3)cc2)CC1=O (stereo not drawn) was read as Six1-Eya2 blk 5 and CtBP-E1A inh -2.
For CC(C)(C)N1C(=O)c2ccc(C(=O)Nc3nccs3)cc2C1=O the results were Six1-Eya2 blk 7, VP16 counter inconclusive, PKM2 act -1%, CtBP-E1A inh -1 and RORg inh 7.1µM*.
CC[C@@H](C(=O)[C@@H](C)[C@@H](O)[C@H](C)CCc1ccc(C)c(O)c1C(=O)O)[C@H]1O[C@](CC)([C@H]2CC[C@](O)(CC)[C@H](C)O2)C[C@@H]1C was read as Six1-Eya2 blk 3, VP16 counter 6.3µM*, PKM2 act 1%, CtBP-E1A inh 4 and RORg inh inconclusive.
Screening N#C/C(=N\Nc1ccccc1)C(N)=S returned Six1-Eya2 blk -2, VP16 counter inconclusive, PKM2 act -4%, CtBP-E1A inh -2 and RORg inh 13µM*.
Screening Cc1cc(SCC(=O)c2cccc([N+](=O)[O-])c2)nc(=O)[nH]1 returned Six1-Eya2 blk -20, VP16 counter 18% and RORg inh inconclusive.
COc1ccc2[nH]cc(CCNC(=O)COc3cc(C)cc4oc(=O)cc(C)c34)c2c1 was read as Six1-Eya2 blk -7, VP16 counter 1%, PKM2 act -3%, CtBP-E1A inh inconclusive and RORg inh 26%.
For Cc1cc(CN(C)C(=O)c2cc(COc3ccc4ncccc4c3)on2)on1 the results were Six1-Eya2 blk -4, VP16 counter 3.2µM*, PKM2 act -2%, CtBP-E1A inh 8 and RORg inh 7.9µM*.
Screening Nc1n[nH]c(=S)n1-c1ccc(Cl)cc1 returned Six1-Eya2 blk 1, VP16 counter -19%, PKM2 act -15% and RORg inh -9%.
COc1cc(OC)cc(C(=O)N[C@H](C(=O)NC2=NCCS2)C(C)C)c1 was read as Six1-Eya2 blk 3 and CtBP-E1A inh -3.
CCOC(=O)Cn1nc(C)n(-c2c(C)cccc2C)c1=O was read as Six1-Eya2 blk 13, VP16 counter -7%, PKM2 act -4%, CtBP-E1A inh -2 and RORg inh 3%.
Screening CC(=O)C(Sc1ncnc2sc3c(c12)CCCC3)C(C)=O returned Six1-Eya2 blk 2, VP16 counter 16µM*, PKM2 act -2%, CtBP-E1A inh 9 and RORg inh 11µM*.
CC(C)c1nc2ccccn2c1NC1CCCCC1 was read as Six1-Eya2 blk -2, VP16 counter inconclusive, PKM2 act 2%, CtBP-E1A inh -13 and RORg inh 5µM*.
Nc1ncc(Br)cc1S(=O)(=O)Nc1cc(C(F)(F)F)cc(C(F)(F)F)c1 was read as Six1-Eya2 blk 3, VP16 counter 22µM*, CtBP-E1A inh 3 and RORg inh -81%.
`Cc1[nH]c2ccccc2c1C(=O)COC(=O)c1ccc2c(=O)n3c(nc2c1)CCC3` gave Six1-Eya2 blk -7, VP16 counter -8%, PKM2 act 8%, CtBP-E1A inh -14 and RORg inh 22%.
`COc1cccc2c1C(=O)c1c(O)c3c(c(O)c1C2=O)C[C@](O)(C(=O)CO)C[C@@H]3O[C@H]1C[C@H](N)[C@@H](O)[C@H](C)O1` gave VP16 counter 0% and RORg inh -4%[10 µM].
Screening COc1ccccc1C(NC(C)=O)c1c(O)ccc2ccc(O)cc12 (stereo not drawn) returned Six1-Eya2 blk 7 and CtBP-E1A inh 1.
Screening CC(C)CCCC(C)C1CC(=O)C2=C3CCC4CC(O)CCC4(C)C3CCC21C (stereo not drawn) returned VP16 counter -7% and RORg inh 4%.
For O=C1O/C(=C/c2ccccc2)c2ccccc21 the results were Six1-Eya2 blk 24, VP16 counter -15%, PKM2 act 7%, CtBP-E1A inh 23 and RORg inh 23%.
`O=c1[nH]cnc2c1sc1nc(-c3ccccc3)c3c(c12)CCCC3` gave Six1-Eya2 blk 0, VP16 counter inconclusive, PKM2 act 2%, CtBP-E1A inh 7 and RORg inh 19%.
For O=C(COC(=O)/C=C/c1ccc([N+](=O)[O-])cc1)NCC1CCCCC1 the results were Six1-Eya2 blk 3 and CtBP-E1A inh -9.
Screening Cc1ccc(NC(=O)c2nc[nH]c2C(=O)N2CCC(C)CC2)cc1 returned Six1-Eya2 blk 33, VP16 counter inconclusive, PKM2 act 0%, CtBP-E1A inh 2 and RORg inh 8.9µM*.
`Cc1ccccc1-c1n[nH]c(=S)n1/N=C/c1c(C)nn(-c2ccccc2)c1C` gave Six1-Eya2 blk 3, VP16 counter inconclusive, PKM2 act -4%, CtBP-E1A inh -1 and RORg inh 4.5µM*.
For S=c1[nH]nc(C2CCCCC2)n1/N=C/C=C/c1ccccc1 the results were Six1-Eya2 blk -10, VP16 counter 6.3µM*, PKM2 act 0%, CtBP-E1A inh -7 and RORg inh 0.89µM*.
`CCCN(CCC)c1nc(N)nc(-c2cc(Cl)ccc2OC)n1` gave Six1-Eya2 blk 5, VP16 counter -11%, PKM2 act 5%, CtBP-E1A inh 0 and RORg inh 16µM*.

Screening results as filed in PubChem.
